Bioassay records as filed in PubChem.
This excerpt belongs to a sample that is enriched for hits.
Dicer inh = inhibitors of Dicer pre-microRNA processing, primary screen, biochemical, cat-ELCCA, chemiluminescence; Endoribonuclease Dicer (Homo sapiens), Q9UPY3; cat-ELCCA pre-miR-21 Dicer processing; hits give high values; z-score at 25 µM; hit rate 6% among 47,000; in the data active = z-score above about 3, passing the limit was not always enough;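 note: plate controls were vehicle for no effect and no enzyme for full effect; higher signal means more uncleaved substrate so more Dicer inhibition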
Starred values were filed as active, the others as inactive.

SMILES	Dicer inh
NNC(=O)CN1C(=O)CSc2ccc(C(F)(F)F)cc21	6.2*
O=C(CN1C2=NCCCN2c2ccccc21)c1ccc2c(c1)OCO2	0.97
COC(=O)Cc1nc(Nc2ccccc2)sc1C	-0.11
Cc1ccc(-c2cc3nc(-c4ccco4)cc(C(F)(F)F)n3n2)cc1	-1.3
CCN(CC)C(=O)Cn1cc(C(=O)c2ccco2)c2ccccc21	-0.38
CCN(CC)c1ccc(CNc2nc3ccccc3n2C(C)C)cc1	0.35
S=c1[nH]nc(-c2ccccc2Cl)n1C1CCCCC1	0.48
O=S(=O)(CC(O)COc1ccc(Cl)cc1Cl)c1ccc(Cl)cc1 (stereo unspecified)	-1.3
COC(=O)C1=C(Nc2ccccc2NS(=O)(=O)c2ccc(C(F)(F)F)cc2Cl)CSC1	-0.77
O=C(O)CSCC(=O)N1CCOCC1	-1.4
CCOC(=O)C1=C(c2ccccc2)Nc2ncnn2C1c1ccc(F)cc1 (stereo unspecified)	-0.11
CSC1=N/C(=C\c2cccc(Cl)c2)C(=O)N1Cc1ccc(Cl)cc1	0.77
Cc1ccc(S(=O)(=O)N/N=C(/c2ccccc2)c2ccc(OCC(C)C)cc2)cc1	-1.8
O=C1CC(c2ccco2)CC2=C1C(c1cccs1)N(C(=O)c1ccccc1)c1ccccc1N2 (stereo unspecified)	0.74
Cc1cc(NC(=O)C2Sc3nnc(C)n3NC2c2ccc(Cl)cc2)ccc1Br (stereo unspecified)	3.7*
CCO/C=N\C1=C(C#N)C(c2ccc(OC)cc2)c2ccc3ccccc3c2O1 (stereo unspecified)	0.62
c1ccc2[nH]c(-c3ccc(-c4nc5ccccc5o4)cc3)nc2c1	0.34
CCOC(=O)/C(C#N)=C/NN(C)c1ccccc1[N+](=O)[O-]	-0.25
O=C(O)c1ccc(-c2nnn(Cc3ccc(F)cc3)n2)cc1	2.4
CCOC(=O)/C(C#N)=C/c1cccc2ccccc12	-0.37
COc1cc(Sc2ccc(Cl)cc2)ccc1[N+](=O)[O-]	-0.52
O=C(Nc1ccccc1Oc1ccc(Cl)cc1Cl)c1ccc(F)cc1	0
COc1cccc(-c2nc(-c3ccc(C)cc3)no2)c1OC	0.49
CCCS(=O)(=O)N1CCN(Cc2ccc(Br)cc2)CC1	2.4
CN(C)/C=C(\C#N)c1nc(-c2ccc(Cl)cc2)cs1	0.91
SMILES	Dicer inh
O=C(NCc1ccccn1)C1c2ccccc2Oc2ccccc21	3.1*
CCOC(=O)c1ccc(N2CCOCC2)c(NS(=O)(=O)c2cc(Br)c(Cl)s2)c1	2
Cc1ccc(-c2cnc(NCc3ccc(Br)cc3)n2C)cc1	3.3*
Cc1ncc(CCCCN(C)C)c2c1[nH]c1ccccc12	7.7*
COc1ccc(-c2cn3ccccc3n2)cc1	5.8*
Cc1ccc(C2Nc3ccccc3NC3=C2C(=O)CC(c2ccc4c(c2)OCO4)C3)s1 (stereo unspecified)	5.4*
Cc1ccc(C(=O)O)c2c1NC(c1ccc(Cl)cc1)C1CC=CC21 (stereo unspecified)	1.4
COC(=O)c1scc2c(Oc3ccccc3C(F)(F)F)cc(C(F)(F)F)nc12	-1.1
O=[N+]([O-])c1ccc2c(c1)C(=NO)c1cc([N+](=O)[O-])ccc1-2	-0.89
Fc1ccc2c(c1)-c1nc(C3CC3)ncc1CO2	0.74
c1ccc(Nc2nc3c(s2)CCCC3)cc1	4*
O=[N+]([O-])c1cccnc1Sc1ncc2ccccn12	-0.65
Cc1ccc(S(=O)(=O)N2CCN(Cc3cc(C(C)C)ccc3O)CC2)cc1	0.25
CCOC(=O)c1cnn(-c2ccccc2)c1NC(=O)Nc1cccc(Cl)c1	-0.56
Cc1cc2n(n1)C(c1ccccc1O)Nc1ccccc1-2 (stereo unspecified)	0.37
C=C(C)CSc1nnc2[nH]c(=O)cc(N)n12	2.9
COc1ccc(OC)c(C2C3=C(CC(C)(C)CC3=O)NC3=C2C(=O)c2ccccc23)c1 (stereo unspecified)	0.33
CCCCCCCc1c(O)c2cccc3c4c(n(c1=O)c23)CCCC4	-0.44
Cc1cc(C)n2nc(C(=O)N3CCOCC3)nc2n1	4.4*
CC(C)(C)C(=O)c1cn(CC(=O)O)c2ccccc12	0.33
Cc1nnc(Sc2ncc([N+](=O)[O-])s2)n1-c1ccc(OCc2ccccc2)cc1	-0.49
COC(=O)c1cnc(Sc2c(Cl)cccc2Cl)c([N+](=O)[O-])c1	-0.54
N#CC1=C(SCC(N)=O)NC2=C(C(=O)CCC2)C1c1ccccc1Cl (stereo unspecified)	-0.81
CCOc1ccc(C2c3c(oc4ccc(C)cc4c3=O)C(=O)N2c2ccccn2)cc1 (stereo unspecified)	1.1
COc1ccc2c3c(cccc13)C(=O)CC2	4.2*
SMILES	Dicer inh
O=C1C2C(c3ccccc3)OC3(C(=O)c4ccccc4C3=O)C2C(=O)N1Cc1ccccc1 (stereo unspecified)	-0.15
CN1CCN(c2nc3c(c(=O)n(C)c(=O)n3C)n2Cc2ccccc2Cl)CC1	4.2*
CN(C)C=NC1=C(c2ccccc2)C(=O)c2ccccc21	1.7
C=CCOc1ccc(C2c3c(oc4ccccc4c3=O)C(=O)N2Cc2ccc3c(c2)OCO3)cc1 (stereo unspecified)	0.4
Cc1ccc(N2C(=O)C3C4C=CC(CC4)C3C2=O)cc1 (stereo unspecified)	-0.11
COC(=O)C1=C(C)Nc2nnnn2C1c1ccc(Cl)cc1 (stereo unspecified)	1.1
O=C1c2oc3ccccc3c(=O)c2C(c2ccc(F)cc2)N1c1nncs1 (stereo unspecified)	-0.78
